# Screening data deposited in PubChem by Broad Institute.
# rRNA inh HTS: selective bacterial rRNA inhibition in E. coli; E. coli WT GFP vs humanized-ribosome RFP mutants, fluorescence, 24 h; active compounds read low; DMSO median 0, no signal -100; GFP signal change (wild-type ribosome), % (test concentration not listed); 350,000 tested, 1.6% active;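 active = significant combined selectivity score with lowered wild-type GFP, culture density cut under 30%, mutant RFP and density less affected; inactive = any of these conditions unmet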
# MLL AF4-AF9 inh: blocks AF4 peptide binding to human AF9 | P42568 | AlphaScreen, biotin-AF4 peptide binding to FLAG-AF9 | inhibition, % at 10 µM | 350,000 tested, 0.47% active | AID 651704;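 active = every replicate reaching a set inhibition limit, whatever the replicate mean, cut at about 25% in these data; inconclusive = mean inhibition reaches that limit but some replicates miss it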;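 note: 0% = plate neutral control median and 100% = total signal loss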
# Target sequence (P42568 whole entry, looked up): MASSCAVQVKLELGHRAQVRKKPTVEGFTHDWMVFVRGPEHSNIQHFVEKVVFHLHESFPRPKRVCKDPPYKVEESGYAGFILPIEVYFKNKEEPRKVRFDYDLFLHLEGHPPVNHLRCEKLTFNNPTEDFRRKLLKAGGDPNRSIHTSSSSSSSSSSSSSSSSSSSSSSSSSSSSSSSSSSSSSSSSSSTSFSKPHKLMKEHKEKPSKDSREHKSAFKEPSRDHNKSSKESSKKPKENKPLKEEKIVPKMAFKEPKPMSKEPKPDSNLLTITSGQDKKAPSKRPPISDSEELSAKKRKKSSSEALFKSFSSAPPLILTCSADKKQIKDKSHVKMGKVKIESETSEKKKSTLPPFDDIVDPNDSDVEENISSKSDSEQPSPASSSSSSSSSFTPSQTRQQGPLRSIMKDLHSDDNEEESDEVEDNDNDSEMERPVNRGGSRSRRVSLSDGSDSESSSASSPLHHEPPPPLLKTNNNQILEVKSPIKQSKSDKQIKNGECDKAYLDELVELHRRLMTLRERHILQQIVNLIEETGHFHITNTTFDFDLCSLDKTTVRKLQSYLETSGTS
# Wnt act: activates Wnt/beta-catenin signaling in a reporter cell assay; activator, plate reader; activation, % at 9.35 µM; 300,000 tested, 1.2% active; in the data active = activation above about 30%, passing the limit was not always enough; inconclusive = no clear call, values can overlap the other calls;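 note: 0% = neutral control wells and 100% = positive control wells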
# MITF act: MITF TRPM1 promoter activation in melanoma cells | SK-MEL-5 TRPM1-promoter luciferase, 24 h; % of positive control, neutral wells = 0 | 300,000 tested, 0.75% active | AID 588334 | activation, % at 12.5 µM;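 active = mean activation of at least 80% with every replicate also reaching 80%; inconclusive = mean reaches 80% but some replicate falls short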;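 note: 0% = neutral control wells and 100% = parthenolide positive control wells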
# esBAF inh: SWI/SNF esBAF complex inhibition. mouse ES cells, Bmi1-luciferase knock-in reporter, 24 h; 100% = twice the neutral-well signal. reporter increase, % at 12.5 µM. 350,000 tested, 2% active; in the data active = activation above about 40%; inconclusive = no clear call, values can overlap the other calls;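 note: 0% = median of the plate's neutral control wells and 100% = double that signal; a rise in the Bmi1 reporter signal indicates esBAF inhibition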
# * hit, by the source's call; ? = inconclusive; . = not tested or not shown. This is a sample that favours compounds with a hit; in the whole collection about 3.7% have one here.
SMILES,rRNA inh HTS,MLL AF4-AF9 inh,Wnt act,MITF act,esBAF inh
OCc1ccccc1OCCOc1ccc(Cl)c2cccnc12,.,.,15,16,7
O=C1C2C3CCC(C3)C2C(=O)N1c1ccc(OS(=O)(=O)c2ccccc2)cc1 (stereo not drawn),-1,-5,34*,61,.
CC(C)(C)c1ccc(CC(=O)N2CCC2(C)C(=O)NS(=O)(=O)c2cccc(Cl)c2)cc1 (stereo not drawn),-33*,2,-3,.,0
C[C@H]1CN([C@@H](C)CO)C(=O)c2cc(NC(=O)C3CC3)ccc2O[C@H]1CN(C)S(=O)(=O)c1ccc(Cl)cc1,0,-4,.,.,2
Cc1nn2cc(-c3ccc(-c4ccccc4)cc3)nc2s1,.,.,?,32,-42
C=CCn1c(SCC(=O)c2ccc(O)c(O)c2)nnc1-c1cccc(Cl)c1,-18,-16,-5,7,-41
CCCCNC(=O)c1ccc(CS(=O)(=O)c2cccc(C(F)(F)F)c2)o1,.,.,-1,3,-4
CCCNC(=O)C1(C)CCN(C(=O)c2cccc(C#N)c2)C1 (stereo not drawn),3,28*,7,.,1
O=C(Nc1nccs1)c1csc2c1CCCC2,.,.,.,41,63*
CC(=O)Nc1cccc(NC(=O)CSc2ccc(-c3cccnc3)nn2)c1,-26*,-1,-1,15,.
Cc1ccc(-c2nc(NC(=O)CSc3nnnn3-c3ccccc3)ns2)cc1,.,.,-6,17,84*
CCN(CC)CCOC(=O)C(Cc1ccco1)Cc1cccc2ccccc12 (stereo not drawn),-34*,?,-1,.,.
O=[N+]([O-])c1ccc(Sc2cccc3cccnc23)cc1,-14,-39,10,6,46*
CC(=O)Nc1ccc(SCC(=O)Nc2ccccc2-c2ccccc2)cc1,-22,-1,0,6,.
Cc1cc(OCc2cc(C(=O)N(C)CCCN3CCOCC3)no2)cc(C)c1Cl,-14,11,-9,19,16
Cc1ccc(N/N=C/C=C/c2ccco2)cc1,-2,0,27,99*,.
O=C1CCC(c2ccccc2)(C2CCN(Cc3ccccc3)CC2)C(=O)N1 (stereo not drawn),.,-4,1,0,4
CCCc1ccc2oc(C(=O)N3CCC(N4CCCC(O)C4)CC3)c(C)c2c1 (stereo not drawn),-7,0,-3,9,3
O=C(Nc1ccc(N2CCCCC2)cc1)c1ccccc1,.,.,.,29,-8
Cc1cccc(-c2nc(C#N)c(NCc3ccco3)o2)c1,.,4,32*,.,59*
Cc1ccc(NC(=O)c2ccccc2Cl)c(Cl)c1,.,.,2,86*,39
Cn1cnc(S(=O)(=O)N[C@@H]2C=C[C@H](CC(=O)NCC3CC3)O[C@H]2CO)c1,1,1,.,.,-2
COc1ccc(OC)c2c1sc(=NC(=O)c1ccco1)n2C,-2,-4,1,-6,8
COc1ccc(C(=O)OCC(=O)c2cc(OC)ccc2OC)c(OC)c1,.,.,.,21,18
CCS(=O)(=O)N1CC2(C1)[C@@H](c1ccccc1)[C@H](CO)N2C(=O)C1CC1,2,-4,.,.,.
SMILES,rRNA inh HTS,MLL AF4-AF9 inh,Wnt act,MITF act,esBAF inh
Cc1ccc(CNc2cc(C(=O)O)ccc2Cl)s1,-33*,-1,1,.,3
Cc1ccc(Oc2ccc(/C=N/O)cn2)cc1,.,.,5,.,48*
COc1ccc(-c2nc3ccccc3s2)cc1,-5,-5,5,-22,.
Cc1cc(NC(=O)/C=C/c2ccccc2Cl)no1,.,.,.,26,.
Cc1cc(C)c(O)c(-c2cc(C(=O)Nc3cccnc3)[nH]n2)c1,-33*,-5,22,35,.
CC1(C(=O)NS(=O)(=O)c2ccc3c(c2)CCO3)CCN1C(=O)Cc1ccc(-c2ccccc2)cc1 (stereo not drawn),-6,-1,0,.,-5
Cc1cccc(N2CCN(Cc3cc(=O)n4ccsc4n3)CC2)c1C,.,.,.,-4,19
CCc1ccc(C(=O)N2CCC(c3nc4ccccc4s3)CC2)cc1,.,.,1,-1,.
COCCNC(=O)c1ccc2c(c1)CCN2S(C)(=O)=O,12,-2,4,11,.
COc1cc2c(cc1OC)C1CCc3cc4c(cc3C1N=C2)OCO4 (stereo not drawn),-5,0,51*,.,32
CNc1cnc(-c2ccsc2)cn1,19,-6,0,.,?
Cc1ccc(-c2nc(-c3ccncc3)no2)cc1,6,-2,33*,23,1
CCn1c(SCC(=O)c2ccc(O)c(O)c2)nnc1-c1ccccc1,.,.,.,31,45*
CCC(=O)Nc1ccc(C(=O)OCc2ccccc2Cl)cc1,.,.,.,121*,?
COc1cccc(OCCCOc2ccc([N+](=O)[O-])cc2Cl)c1,.,.,-4,-9,-4
COc1cc(/C=N/N2CCOCC2)ccc1OCc1ccccc1,0,13,13,53,61*
Cc1ccc(/C=C2\SC(N3CCCC3)=NC2=O)cc1,-7,3,7,.,.
COc1ccc(OCc2cc(C(=O)N3CCN(C4CCCC4)CC3)no2)c(Cl)c1,-29*,4,19,79,?
Oc1ccc(CN2CCN(Cc3ccccc3)CC2)c2cccnc12,.,.,6,.,6
Cc1cccc(-n2ncc3c(N4CC(C)CC(C)C4)ncnc32)c1 (stereo not drawn),-1,-7,12,89*,62*
CCOc1ccc(C(=O)NCc2cccnc2)cc1[N+](=O)[O-],12,-2,-2,10,.
CN(CCOc1ccccc1)CC(=O)Nc1ccc(Cl)c(S(=O)(=O)N(C)C)c1,-37*,0,-3,-4,.
Cc1cc(CNC(=S)Nc2ccc(Br)cc2Cl)nn1C,-47*,0,4,-5,.
O=C(Nc1nc2ccsc2c(=O)s1)c1ccco1,.,-6,43*,.,.
CCc1c(C)nc2ncnn2c1NCCc1ccc(OC)cc1,-27*,-1,0,-43,2
SMILES,rRNA inh HTS,MLL AF4-AF9 inh,Wnt act,MITF act,esBAF inh
O=C(Nc1ccc(Br)cc1)C1CC(c2c(F)cccc2Cl)=NO1 (stereo not drawn),-3,1,1,11,25
Cc1ccc(S(=O)(=O)N(CCC(=O)N2CCOCC2)c2ccccc2)cc1,6,-10,3,-4,.
O=C(CSc1nc2ccccc2s1)c1ccc(O)cc1O,-42,-1,0,41,51*
Cc1nc2ccc(NC(=O)c3ccco3)cc2s1,7,0,?,91*,.
O=C(Cc1ccc(Cl)cc1)NNC(=O)c1cnccn1,.,.,-10,12,.
CCOc1ccc(/C=C2\SC(N3CCCCC3)=NC2=O)cc1,-5,2,1,45,18
CCOc1ccc2oc(C(=O)NC(C)(C)CC)c(C)c2c1,-25,-4,0,60,39
